Activity calls are given as the source filed them. Calls come from the whole dose curve; as a rule, active = well fitted curve in the direction sought with a large enough effect; inactive = no such curve, though single readings can be large or run the other way. Residues, ends and D or L forms follow the SMILES beside them. *: point of attachment. Cbz = O=C(OCc1ccccc1)*
target: Alpha-galactosidase A (Homo sapiens) (UniProt P06280); test: Counterscreen for Glucocerebrosidase Inhibitors: qHTS Assay for Human alpha-Galactosidase at pH 4.5 (AID 992); settings: purified enzyme, fluorogenic substrate; series mostly up to 76.9 µM; activity change, negative = inhibition: at the top concentration; note: 0% is about no effect
Summary of the method: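 Read-out is 4-methylumbelliferone fluorescence (365 nm excitation, 440 nm emission) after a pH 10 NaOH/glycine stop. Reactions held 2 nM enzyme and 80 uM substrate at pH 4.5 for 20 min at room temperature.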

Sequence of Alpha-galactosidase A (Homo sapiens) (P06280 whole entry, looked up): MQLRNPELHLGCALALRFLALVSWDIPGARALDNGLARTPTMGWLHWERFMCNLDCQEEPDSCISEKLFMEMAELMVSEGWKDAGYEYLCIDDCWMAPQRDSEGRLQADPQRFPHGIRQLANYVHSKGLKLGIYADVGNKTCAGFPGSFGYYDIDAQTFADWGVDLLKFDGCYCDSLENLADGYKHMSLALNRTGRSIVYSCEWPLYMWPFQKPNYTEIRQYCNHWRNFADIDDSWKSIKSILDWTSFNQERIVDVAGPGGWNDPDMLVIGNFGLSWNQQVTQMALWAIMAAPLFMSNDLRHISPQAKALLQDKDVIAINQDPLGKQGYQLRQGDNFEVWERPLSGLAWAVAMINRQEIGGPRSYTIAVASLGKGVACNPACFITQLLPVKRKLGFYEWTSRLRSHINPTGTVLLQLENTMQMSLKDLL

Structure (SMILES) | activity change, negative = inhibition | outcome
N=C(N)c1ccc(OCCCCCOc2ccc(C(=N)N)cc2)cc1 (tested in a mixture with another compound) | -1.68% (inactive) | –
CCCn1c(=O)c2c(ncn2C)n(CCC)c1=O | -2.25% (inactive) | –
N#Cc1cc2nc(O)c(O)nc2cc1[N+](=O)[O-] | -5.79% (inactive) | –
Nc1ccc2c3c(cccc13)C(=O)NC2=O | -3.42% (inactive) | –
CN[C@H](CC(=O)O)C(=O)O | -0.739% (inactive) | –
COc1ccccc1N1CCN(CCN(C(=O)c2ccc(F)cc2)c2ccccn2)CC1 | -1.6% (inactive) | –
COc1ccc2c(c1)c(CC(=O)O)c(C)n2C(=O)c1ccccc1 | -2.45% (inactive) | –
Cc1nc(N=Nc2cc(S(=O)(=O)O)c3cc([N+](=O)[O-])cc(S(=O)(=O)O)c3c2)c(COP(=O)(O)O)c(C=O)c1O | 0.792% (inactive) | –
COc1cc(N)c(Cl)cc1C(=O)OCCN1CCCCC1 | -0.321% (inactive) | –
CCCOC(=O)c1c(-c2ccccc2)nc(CC)c(C(=O)SCC)c1CCC | -4.02% (inactive) | –
Cc1cc2c(cc1Cl)N(C(=O)Nc1ccnc3ccccc13)CC2 | -1.95% (inactive) | –
NC1(C(=O)O)CCCCC1 | -0.131% (inactive) | –
Cc1nc(N=Nc2ccc(C(=O)O)cc2)c(COP(=O)(O)O)c(C=O)c1O | -0.52% (inactive) | –
O=C(O)/C=C/c1ccc(O)c(O)c1 | 0.144% (inactive) | –
O=c1[nH]c(=O)c2nc3ccccc3nc2[nH]1 | 0.581% (inactive) | –
O=C1NC(=O)c2cc(Nc3ccccc3)c(Nc3ccccc3)cc21 | 1.25% (inactive) | –
COc1ccc(NC(=O)c2ccc(-c3ccc(-c4noc(C)n4)cc3C)cc2)cc1N1CCN(C)CC1 | 3.51% (inactive) | –
CC(=O)NCCc1c[nH]c2ccc(O)cc12 | 2.49% (inactive) | –
O=C1Nc2ccc(I)cc2/C1=C/c1cc(Br)c(O)c(Br)c1 | -8.35% (inactive) | –
O=S(=O)(c1cccc2c(Cl)cccc12)N1CCCNCC1 | 2.47% (inactive) | –

Structure (SMILES) | activity change, negative = inhibition | outcome
COc1cc(CNC(=O)CCCCCCC(C)C)ccc1O | -1.04% (inactive) | –
Cc1nc2c(OCc3ccccc3)cccn2c1CC#N | -1.26% (inactive) | –
CCN(CC)CCOC(=O)c1cc(Cl)c(N)cc1OC | -0.95% (inactive) | –
Nc1ccc(N2C(=O)c3ccccc3C2=O)c(Cl)c1 | 2.59% (inactive) | –
N#C/C(=C\c1ccc(O)c(O)c1)C(=O)NCCc1ccccc1 | -0.207% (inactive) | –
COc1ccc(-c2ccc(N)[n+](CCCC(=O)O)n2)cc1 | 1.51% (inactive) | –
C/C(=C\c1ccc(C(=O)O)cc1)c1ccc2c(c1)C(C)(C)CCC2(C)C | 6.54% (inactive) | –
O=c1onc2n1-c1cc(Br)ccc1OC2 | -1.44% (inactive) | –
COc1ccccc1N1CCN(CCCCNC(=O)c2ccc3ccccc3c2)CC1 | -5.76% (inactive) | –
N=C(N)SCCN | -0.0193% (inactive) | –
CCCn1c(=O)c2[nH]c(-c3ccc(S(=O)(=O)O)cc3)nc2n(CCC)c1=O | 17.9% (inactive) | –
NCCCNCCCCNCCCN | 6.53% (inactive) | –
N=C(N)SCCc1cnc[nH]1 | 3.31% (inactive) | –
CCCC(=O)NCCc1c2n(c3ccc(OC)cc13)CCCc1ccccc1-2 | -4.28% (inactive) | –
Cc1ccc([N+](=O)[O-])cc1S(=O)(=O)N(C)C | – | inactive
CCCn1c(=O)c2[nH]c(C3CCCC3)nc2n(CCC)c1=O | 0.128% (inactive) | –
CC(C)[C@H](NC(=O)OCc1ccccc1)C(=O)N[C@H](C=O)Cc1ccccc1 (Cbz-Val-Phe-aldehyde) | -0.835% (inactive) | –
C[N+](C)(C)CC=O | -1.41% (inactive) | –
CCCCCCC/C=C\CCCCCCCCC(=O)O | -2.71% (inactive) | –
O=C(O)c1cc(=O)cc(C(=O)O)[nH]1 | 2.05% (inactive) | –
